Data reported in the antibiotic and cytotoxicity screens of Wong et al. (2023).
Hit rate of the full screen: of about 39,000 compounds, about 500 (1.3%) were called active. Only a selection was taken, and actives are over-represented in it overall.

system: S. aureus RN4220; experiment: growth inhibition call (relative growth <= 0.2); details: 50 µM

SMILES | growth inhibition call
COc1cc(Cc2cnc(N)nc2N)cc(OC)c1OC | active
Cc1cccnc1[C@@H](NC(=O)C1CCN(Cc2ccc(Oc3ccccc3)cc2)CC1)c1ccc(F)cc1 | inactive
C=CC1=C(C(=O)O)N2C(=O)C(NC(=O)C(=NO)c3csc(N)n3)C2SC1 (configuration not stated) | active
C[C@@H]1CN([C@H](C)CO)C(=O)c2cc(NC(=O)CCCN(C)C)ccc2O[C@H]1CN(C)S(=O)(=O)c1cccs1 | inactive
CN1C(=O)[C@H]2[C@H](C1=O)[C@H]1C=C(c3ccc(CO)cc3)[C@@H]2[C@H](c2cccs2)N1Cc1cccc(OC(F)(F)F)c1 | active
Cc1noc(C)c1NC(=O)N(C)C[C@H]1OCCCC[C@@H](C)Oc2ccc(NC(=O)CCC(F)(F)F)cc2C(=O)N([C@@H](C)CO)C[C@@H]1C | inactive
CN(C)[C@@H]1C(=O)C(C(=O)NCN2CCCC2)=C(O)[C@@]2(O)C(O)=C3C(=O)c4c(O)cccc4[C@@](C)(O)[C@H]3C[C@@H]12 | active
Cn1cnc(CCNC(=O)C[C@H]2CC[C@@H]3[C@H](COC[C@H](O)CN3C(=O)Nc3ccc(C(F)(F)F)cc3)O2)c1 | active
C[C@@H]1CN([C@@H](C)CO)C(=O)Cc2cc(NS(=O)(=O)c3ccccc3)ccc2O[C@@H]1CN(C)Cc1ccc(-c2ccccc2)cc1 | inactive
C[C@@H]1CN([C@H](C)CO)C(=O)c2cc(NS(=O)(=O)c3cccs3)ccc2O[C@@H](C)CCCCO[C@@H]1CN(C)S(=O)(=O)c1ccc(Cl)cc1 | inactive
C[C@@H]1CN([C@@H](C)CO)C(=O)c2cc(NC(=O)Nc3ccc(C(F)(F)F)cc3)ccc2O[C@@H]1CN(C)Cc1ccccc1 | inactive
C[C@@H]1CN([C@H](C)CO)C(=O)CCCn2nncc2CO[C@H]1CN(C)C(=O)Nc1ccnc(N2CCOCC2)c1 | inactive
C[C@H]1CCCCO[C@H](CN(C)CC2CCCCC2)[C@@H](C)CN([C@@H](C)CO)C(=O)c2cc(NC(=O)Nc3cccc4ccccc34)ccc2O1 | inactive
COc1cccc(NC(=O)N[C@@H]2C=C[C@H](CC(=O)N3CCOCC3)O[C@H]2CO)c1 | inactive
CN(C)C(=O)C[C@@H]1CC[C@@H](NC(=O)C2CC2)[C@@H](CO)O1 | inactive
CO[C@@H]1CN(C)C(=O)c2ccc(NC(=O)Nc3cccc(Cl)c3)cc2OC[C@@H](C)N(C(=O)Nc2c(C)noc2C)C[C@H]1C | inactive
Cc1ccc(S(=O)(=O)N(C)C[C@H]2OCCCC[C@H](C)Oc3ccc(NC(=O)Nc4c(C)noc4C)cc3C(=O)N([C@H](C)CO)C[C@@H]2C)cc1 | inactive
C[C@@H]1CCCCO[C@@H](CN(C)Cc2ccc(Cl)c(Cl)c2)[C@H](C)CN([C@H](C)CO)C(=O)c2cc(NC(=O)C3CCCCC3)ccc2O1 | inactive
CCCN(C)C[C@H]1OCCCC[C@@H](C)Oc2ccc(NC(=O)Nc3ccc(C(F)(F)F)cc3)cc2C(=O)N([C@H](C)CO)C[C@H]1C | inactive
C/C=C/c1ccc2c(c1)O[C@H](CN(C)Cc1ccc(C(=O)O)cc1)[C@@H](C)CN([C@H](C)CO)S2(=O)=O | inactive
COCCOC(=O)N1C(=O)[C@@]2(c3cc(C#Cc4ccc(OC)cc4)ccc31)[C@H](c1ccc(O)cc1)N1[C@H](c3ccccc3)[C@H](c3ccccc3)OC(=O)[C@H]1[C@@H]2C(N)=O | inactive
O=C(C[C@@H]1CC[C@H]2[C@@H](COC[C@@H](O)CN2C(=O)Nc2cccc(F)c2)O1)NCCCN1CCOCC1 | inactive
O=C([O-])c1ccccc1-c1c2cc(I)c(=O)c(I)c-2oc2c(I)c([O-])c(I)cc12.[Na+].[Na+] | active
C[C@H]1CCCCO[C@H](CN(C)CC2CCCCC2)[C@@H](C)CN([C@@H](C)CO)C(=O)c2cc(NC(=O)C3CCCCC3)ccc2O1 | inactive

SMILES | growth inhibition call
C=C(NC(=O)C(=C)NC(=O)c1csc(C2=NC3c4csc(n4)C4NC(=O)c5csc(n5)C(C(C)(O)C(C)O)NC(=O)C5CSC(=N5)C(=CC)NC(=O)C(C(C)O)NC(=O)c5csc(n5)C3(CC2)NC(=O)C(C)NC(=O)C(=C)NC(=O)C(C)NC(=O)C(C(C)CC)NC2C=Cc3c(C(C)O)cc(nc3C2O)C(=O)OC4C)n1)C(N)=O (configuration not stated) | active
C[C@H](CO)N1C[C@H](C)[C@H](CN(C)CC2CC2)OCCCC[C@H](C)Oc2ccc(NC(=O)Cc3ccccc3)cc2C1=O | inactive
CC(=O)OC[C@H]1O[C@@](COC(C)=O)(O[C@H]2O[C@H](COC(C)=O)[C@@H](OC(C)=O)[C@H](OC(C)=O)[C@H]2OC(C)=O)[C@@H](OC(C)=O)[C@@H]1OC(C)=O | inactive
CC(=O)O[C@H]1C[C@@]2(C)[C@@H](C[C@@H](O)[C@H]3[C@@]4(C)CC[C@@H](O)[C@@H](C)[C@H]4CC[C@@]32C)C1=C(CCC=C(C)C)C(=O)O | active
CO[C@H](CN(C)S(=O)(=O)c1cn(C)cn1)[C@H](C)CN(C(=O)Nc1ccc(C(F)(F)F)cc1)[C@@H](C)CO | active
C[C@H](CO)N1C[C@H](C)[C@H](CN(C)Cc2ccc(Cl)c(Cl)c2)Oc2ccc(NC(=O)Nc3ccccc3)cc2CC1=O | inactive
COCC#Cc1ccc([C@H]2[C@@H](CO)N3C(=O)CN(C(=O)c4ccncc4)C[C@H]23)cc1 | inactive
O=C(NOC[C@H](O)CO)c1cc(Br)c(F)c(F)c1Nc1ccc(I)cc1F | inactive
CO[C@@H]1CN(C)C(=O)c2cc(NS(C)(=O)=O)ccc2OC[C@@H](C)N(C(=O)C2CCCCC2)C[C@H]1C | inactive
COc1ccc(NC(=O)N(C)C[C@@H]2Oc3ccc(NC(=O)CCN4CCOCC4)cc3C(=O)N([C@H](C)CO)C[C@H]2C)cc1 | inactive
COCC#Cc1cnc2c(c1)C(=O)N([C@H](C)CO)C[C@H](C)[C@@H](CN(C)C(=O)c1ccc3c(c1)OCO3)O2 | inactive
COc1ccc(NC(=O)Nc2cccc3c2O[C@H](CN(C)S(=O)(=O)c2cn(C)cn2)[C@@H](C)CN([C@H](C)CO)C3=O)cc1 | inactive
CN[C@@H]1[C@@H](C)O[C@@H](O[C@H]2[C@H](C)O[C@@H](O[C@@H]3/C(C)=C/C[C@@H]4C[C@@H](C[C@]5(C=C[C@H](C)[C@@H](C(C)C)O5)O4)OC(=O)[C@@H]4C=C(C)[C@@H](O)[C@H]5OC/C(=C\C=C\[C@@H]3C)[C@]54O)C[C@@H]2OC)C[C@H]1OC | active
CO[C@H]1CN(C)C(=O)c2cc(NC(=O)Nc3ccccc3)ccc2OC[C@H](C)N(C(=O)CN(C)C)C[C@@H]1C | inactive
COc1ccc(CN(C)C[C@@H]2Oc3ccc(NC(=O)Nc4ccc(C(F)(F)F)cc4)cc3C(=O)N([C@@H](C)CO)C[C@@H]2C)cc1 | inactive
C[C@H](CO)N1C[C@H](C)[C@H](CN(C)Cc2ccc(C(=O)Nc3ccccc3N)cc2)Oc2c(NC(=O)NC3CCCCC3)cccc2C1=O | inactive
O=C(C[C@@H]1CC[C@H]2[C@@H](COC[C@@H](O)CN2C(=O)Nc2cccc(Cl)c2)O1)NCCCN1CCOCC1 | active
C[C@@H]1CCCCO[C@@H](CN(C)C(=O)C2CCCCC2)[C@@H](C)CN([C@H](C)CO)C(=O)c2cc(NC(=O)Nc3ccc(C(F)(F)F)cc3)ccc2O1 | inactive
C[C@@H]1CN([C@H](C)CO)C(=O)c2cccc(NC(=O)NC3CCCCC3)c2O[C@H]1CN(C)C(=O)Nc1ccc(C(F)(F)F)cc1 | inactive
COC(=O)c1cn(CCNC(=O)[C@@H](NS(=O)(=O)c2ccc(C)cc2)C(C)C)nn1 | inactive
O=c1[nH]c(=O)n(C2CC(O)C(CO)O2)cc1F (configuration not stated) | inactive
C=CCNC1=C2C[C@H](C)C[C@H](OC)[C@@H](O)[C@H](C)/C=C(\C)[C@H](OC(N)=O)[C@H](OC)/C=C/C=C(\C)C(=O)NC(=CC1=O)C2=O | inactive
CC(C)CC#Cc1ccc2c(c1)O[C@H](CN(C)C(=O)Cc1cccnc1)[C@@H](C)CN([C@H](C)CO)S2(=O)=O | inactive
